# ELG1 repair inh: inhibitors of ELG1-dependent DNA repair in HEK293T cells; HEK293T ELG1-luciferase reporter, luminescence, 16 h; DNA damage induced by 5-fluorouridine; Potency, µM (top dose mostly 46.1 µM), without a hit: top-dose activity change, negative = inhibition, usual class: inhibitors; 330,000 tested, 2.3% active; further: potency means the concentration at half of the fitted maximal effect; nearly all actives have a fitted effect of over 55% in size
#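 Cells (2,000 per well) received 5-fluorouridine plus test compound or DMSO and were incubated 16 hr at 37 °C, 5% CO2. Luciferase activity was read by luminescence 30 min after ONE-Glo addition; signal suppression marked inhibition of damage-induced ELG1 function.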
# HT1080-NT tox: kills 2HG-producing HT-1080-NT fibrosarcoma cells; 360,000 tested, 1.6% active; Potency, µM (titrated, usually from 46.1 µM), for inactives: at the highest dose activity, negative = less viability, usual class: cytotoxic; HT-1080-NT fibrosarcoma viability, CellTiter-Glo ATP luminescence, 48 h;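 further: NT is the 2HG producing partner of a matched IDH1 knockdown line; potency means the concentration at half of the fitted maximal effect; 0% = DMSO-treated cells and -100% = media-only wells without cells; nearly all actives have a fitted effect of over 55% in size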
#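 Read-out is CellTiter-Glo luminescence after 10 minutes at room temperature, following 48 hours' compound treatment of HT-1080-NT cells (750 cells/well, RPMI, 5% FBS, 37 degrees C).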
# HT1080 IDH1KD tx: kills HT-1080 cells with IDH1 knockdown; HT-1080 IDH1 knockdown viability, ATP luminescence, 48 h; 360,000 tested, 2% active; Potency, µM (series often up to 46.1 µM), for the others: at the top dose activity, negative = toxicity, most hits filed as cytotoxic;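 further: potency means the concentration at half of the fitted maximal effect; 0% = DMSO wells and -100% = cell-free medium wells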
#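 Using the IDH1-knockdown HT-1080 line run in the same batch and compound series as the NT line, viability after 48 h at 37 °C was determined by CellTiter-Glo luminescence and expressed as % activity.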
# IL-1B inflam inh: inhibitors of inflammasome signaling (IL-1 beta secretion) | THP-1 LPS/ATP IL-1B secretion, AlphaLISA, 16 h; stronger effect = lower value | activity change, % at 57.5 µM | 360,000 tested, 4.7% active | AID 743279; in the data active means activity change below about -50%; inconclusive means mostly about -30% to -49%
#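 Secreted IL-1B measured by AlphaLISA bead assay after 16 h compound exposure of THP-1 cells; compounds (final up to 57.5 uM) added 1 h before LPS (250 ng/mL) and ATP (1.25 mM) stimulation; lower signal means less secretion.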
# TDP1 cell CPT: growth inhibition of DT40 Tdp1-/-;hTDP1 cells with camptothecin (screen for TDP1 inhibitors); AID 686979; 420,000 tested, 12% active; Potency, µM (titrated, usually from 46.2 µM), for the others: at the top dose activity change, negative = growth inhibition, hits mostly inhibitors; chicken DT40 Tdp1-/-;hTDP1 cells + 20 nM CPT, ATP luminescence, 48 h; further: potency means the concentration at half of the fitted maximal effect; nearly all actives have a fitted effect of over 55% in size
#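 Chicken DT40 Tdp1-/- cells stably complemented with human TDP1 were seeded at 400 cells/well in medium containing 20 nM camptothecin, exposed to pin-transferred compounds, and grown at 37 °C for at least 48 hr. Viability was read as ATP luminescence.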
# DT40 TDP1 no CPT: qHTS for Inhibitors of human tyrosyl-DNA phosphodiesterase 1 (TDP1): qHTS in cells in absence of CPT; DT40 Tdp1-/- hTDP1 cells, no CPT, ATP luminescence, 48 h; Potency, µM (titrated, usually from 46.2 µM), without a hit: at the top dose activity change, negative = growth inhibition, most hits filed as inhibitors; 420,000 tested, 15% active; AID 686978, 2013; further: potency means the concentration at half of the fitted maximal effect; nearly all actives have a fitted effect of over 55% in size
#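 Camptothecin absent (DMSO only). Human TDP1-complemented DT40 knockout cells, 400 cells/well, 37 °C for minimum 48 hr; ATP measured via CellTiter-Glo, 30 min dark incubation, luminescence.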
# An asterisk follows results filed as active; ? = inconclusive; . = no result shown. Only some compounds are listed: those with a hit (about 19% of all), similar ones and a draw of the others. Unless noted, the call rests on the fitted dose curve; in most records, active means well fitted curve in the direction sought with a large enough effect; inconclusive means small, poorly fitted or top-dose-only effect, or another doubt; inactive means no such curve, though single readings can be large; an effect the other way counts as inactive or inconclusive. Unless noted, on the % scale 0 is the no-effect control and ±100 the full control effect.
SMILES,ELG1 repair inh,HT1080-NT tox,HT1080 IDH1KD tx,IL-1B inflam inh,TDP1 cell CPT,DT40 TDP1 no CPT
CCOC(=O)c1c(NC(=O)C(Sc2ccccc2)c2ccccc2)sc(C(=O)N(C)C)c1C (centres undefined),?,-4.3%,?,-24.9,?,16.4µM*
CCOC(=O)c1ccc(NC(=O)CSc2nnc(-c3ccncc3)n2-c2ccccc2)cc1,.,.,.,.,-6.4%,-4.0%
COc1ccc(-c2cc(OC(=O)c3ccc(F)cc3)c3c(C)oc(C)c3c(=O)c2)cc1OC,.,.,.,.,18.4µM*,?
COc1ccc(C(=O)NCCn2cc(SCC(=O)NCc3ccco3)c3ccccc32)cc1,?,-3.9%,?,-1.8,7.31µM*,5.8µM*
CCOC(=O)c1c(C)[nH]c(C(=O)OC(C)C(=O)Nc2ccc(C)cc2)c1C (centres undefined),.,9.9%,6.1%,-5.5,-27.1%,-22.7%
COc1ccc(C2Nc3ccccc3C(=O)N2Cc2ccco2)cc1COc1ccc([N+](=O)[O-])cc1 (centres undefined),?,6.8%,8.1%,?,?,23.1µM*
CCCCN(C)CCNC(=O)CCn1nc(-c2ccc(Cl)cc2)ccc1=O,3.6%,-3.0%,0.0%,-5.8,-16.0%,-0.3%
CCN(CC)S(=O)(=O)c1ccc(SCC(=O)c2c(N)n(C3CC3)c(=O)[nH]c2=O)nc1,.,-12.8%,-17.6%,35.2,?,20.6µM*
CCOc1ccc(N(CC(=O)N2CC=C(c3ccccc3)CC2)S(=O)(=O)c2c(C)noc2C)cc1,?,0.0%,3.1%,-7.1,?,?
Cc1ccc(NC(=O)c2oc3ccccc3c2NC(=O)Cc2ccccc2)cc1,.,.,.,.,16.4µM*,?
CN(Cc1ccco1)c1nc(-c2ccccc2C(F)(F)F)nc2ccccc12,.,.,.,.,?,-18.6%
O=c1c2ccccc2nc(/C=C/c2cccc3ccccc23)n1-c1ccc(F)cc1F,.,.,.,.,23.1µM*,?
CC(C)C1C(=O)N(Cc2cn(CCC3OCCO3)nn2)CCS(=O)(=O)N1Cc1ccc(-c2ccc(Cl)cc2)cc1 (centres undefined),.,18.4µM*,?,?,3.26µM*,4.11µM*
COc1ccc(OC)c(CCNC(=O)CCCc2nnc3n(C)c(=O)c4sccc4n23)c1,-5.0%,-14.1%,-0.4%,19.4,?,-13.7%
O=C(NCCc1cnc[nH]1)c1ccc(-c2ccccc2)cc1,?,-6.2%,-10.9%,-54.5*,-41.1%,-10.4%
CC1CCN(S(=O)(=O)c2ccc(C(=O)OC(C)C(=O)N(C)C3CCCCC3)cc2)CC1 (centres undefined),8.4%,-1.1%,3.9%,29.1,?,25.9µM*
CCOc1ccc(-c2cc(C(=O)N3CCC(C)CC3)c3ccccc3n2)cc1,.,1.7%,9.5%,-5.8,?,?
O=C(O)c1cc(-c2ccc3c(c2)OCO3)nc2ccc(Br)cc12,0.0%,-21.0%,-6.8%,13.9,-19.7%,-2.1%
Cc1cc(NC(=O)c2cccc(S(=O)(=O)N3CCCCCC3)c2)n(-c2ccccn2)n1,-8.7%,3.5%,2.3%,-18.4,?,20.6µM*
COc1ccc(C(=O)/C=C2/C(=O)Nc3ccccc32)cc1OC,7.2%,-8.9%,-10.4%,-81.5*,16.4µM*,4.11µM*
CC1CCCCN1C(=O)CSc1nc2cc3c(cc2c(=O)n1Cc1ccc2c(c1)OCO2)OCO3 (centres undefined),?,-18.1%,-9.1%,?,20.6µM*,23.1µM*
CCOC(=O)c1c(NC(=O)COC(=O)CNC(=O)c2ccco2)sc(C)c1C,17.1%,-3.0%,-10.3%,-6.2,5.8µM*,?
CCOC(=O)c1c(C)[nH]c(C(=O)COC(=O)c2ccco2)c1C,?,-2.2%,-0.6%,15.6,-18.7%,-7.7%
O=C(CN1C2=NCCCN2c2ccccc21)c1cccs1,-16.2%,0.4%,3.6%,-18.7,7.0%,-22.1%
FC(F)(F)c1ccccc1Cc1c(-c2ccc(Cl)cc2)nc2ccc(Br)cn12,.,?,-7.2%,-9.2,?,?
SMILES,ELG1 repair inh,HT1080-NT tox,HT1080 IDH1KD tx,IL-1B inflam inh,TDP1 cell CPT,DT40 TDP1 no CPT
CN1CCC(OC(=O)c2ccc(Br)cc2)CC1,.,0.4%,3.6%,14.4,-5.9%,-17.6%
Cc1ccc(S(=O)(=O)N2C[C@H]3C(=O)C[C@@H](c4ccccc4)N(S(=O)(=O)c4ccc(Br)cc4)[C@H]3C[C@H]2c2ccccc2)cc1,.,10.7%,9.9%,-7.2,-10.5%,-21.0%
COc1cc(CNc2ccc3[nH]c(=O)[nH]c3c2)cc(Cl)c1OCc1ccc(F)cc1,.,.,.,.,18.4µM*,14.6µM*
COc1ccc(N2CC(O)(c3ccc(OC(F)F)cc3)[N+]3=C2CCCC3)cc1 (centres undefined),5.0%,-13.7%,-8.4%,-53.6*,16.4µM*,?
CC(=O)c1cccc(NC(=O)C2(C)Cc3c(-c4ccccc4)ccnc3O2)c1 (centres undefined),.,-0.9%,-25.2%,-9.1,23.1µM*,23.1µM*
COc1ccc(-c2cc(C(F)(F)F)nc(SCC(=O)Nc3ccc(C(C)=O)cc3)n2)cc1,.,.,.,.,20.6µM*,?
COC(=O)c1ccc(N2CCC(c3cc(-c4ccc(OC)cc4)n[nH]3)CC2)c([N+](=O)[O-])c1,?,?,?,-7.9,20.6µM*,18.4µM*
O=C(CSc1nc2ccccc2c(=O)n1-c1ccc(F)cc1F)NC1CC1,.,-1.9%,-0.7%,-0.4,-10.2%,?
COCCCNC(=O)CSc1nc2cc3c(cc2c(=O)n1CCCC(=O)NCc1ccc(OC)cc1)OCO3,-6.4%,5.0%,8.7%,8.8,-1.8%,-5.1%
O=[N+]([O-])c1cccc2c3c([nH]c12)CCCC3,5.2%,-18.9%,-18.4%,13.1,1.8%,-25.1%
COc1ccc(-c2cc(C(F)(F)F)nc(SCC(=O)Nc3cc(C)on3)n2)cc1,?,1.5%,3.9%,10.0,?,?

# Compound activity deposited in PubChem by National Center for Advancing Translational Sciences (NCATS).
